Hits are enriched below; roughly 2.3% of the tested compounds scored in any of these assays.
M1 PAM parental – nonselective calcium activators in parental CHO-K1 cells, primary screen, counter-screen for M1 PAM project, cell-based, Fluo-8 calcium fluorescence, full deck, 1536-well; activation, % at 3 µM; ATP EC20; 0% at ATP EC20, 100% at ATP max; hit rate 0.02% among 360,000;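 active = activation above the run cutoff, the mean activation of all test compounds plus 3 SD, cut at about 40% in these data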;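 also: peak over basal fluorescence ratio in a 140 s read after ATP addition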
M1 ag parental – counter-screen for M1 agonists: effect in parental CHO-K1 cells. hit rate 0.48% among 360,000. AID 602248, 2012. Fluo-8 calcium fluorescence; scaled to maximal ATP response, vehicle zero. activation, % at 3 µM; in the data active = activation above about 15%;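 also: untransfected CHO-K1 host cells lacking M1 receptor as counterscreen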
CHO-K1 Ca antag – nonselective inhibitor or artifact in parental CHO-K1 cells; inhibition, % at 3 µM; ATP-induced calcium, Fluo-8 fluorescence; hit rate 0.6% among 360,000; AID 602250;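 active = inhibition above a per-plate cutoff, the plate's mean sample inhibition plus 3 SD, cut at about 24% in these data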;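 also: 0% = DMSO plus EC80 ATP and 100% = DMSO alone without ATP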
CHRM1 agonist – human M1 muscarinic receptor agonists, primary screen, Fluo-8 calcium fluorescence, CHO-K1 cells, HTS. CHO-K1 hM1, agonist mode; 0% DMSO, 100% acetylcholine EC100. activation, % at 3 µM. hit rate 0.33% among 360,000;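 active = activation above the run's mean compound activation plus 3 SD, cut at about 16% in these data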;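 also: peak over basal fluorescence ratio within a 140 s kinetic read after compound addition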
Target sequence (P11229 whole entry, looked up): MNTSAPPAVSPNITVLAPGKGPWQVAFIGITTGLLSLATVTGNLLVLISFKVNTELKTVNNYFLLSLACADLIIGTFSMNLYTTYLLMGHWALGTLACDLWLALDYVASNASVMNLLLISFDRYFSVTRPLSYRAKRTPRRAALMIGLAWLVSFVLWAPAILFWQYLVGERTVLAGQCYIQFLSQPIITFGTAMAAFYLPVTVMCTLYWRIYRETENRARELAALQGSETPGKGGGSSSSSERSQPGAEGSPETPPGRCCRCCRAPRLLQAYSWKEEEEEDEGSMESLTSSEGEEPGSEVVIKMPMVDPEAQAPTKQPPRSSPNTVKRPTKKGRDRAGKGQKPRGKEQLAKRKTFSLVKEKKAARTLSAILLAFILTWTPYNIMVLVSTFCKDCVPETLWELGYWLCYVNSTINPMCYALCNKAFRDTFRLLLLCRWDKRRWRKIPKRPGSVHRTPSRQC
CHRM1 PAM – human M1 muscarinic receptor positive allosteric modulators, primary screen, CHO-K1 cells, Fluo-8 calcium fluorescence, 1536-well | CHO-K1 hM1, ACh EC20; 0% = ACh EC20, 100% = maximal ACh | activation, % at 3 µM | hit rate 0.088% among 360,000 | AID 588819, 2011; in the data active = activation above about 19%, passing the limit was not always enough
CHRM1 antagonist – human M1 muscarinic receptor antagonists, primary screen, CHO-K1 cells, Fluo-8 calcium fluorescence, 1536-well; hit rate 1.3% among 360,000; CHO-K1 hM1, ACh EC80 antagonist; Muscarinic acetylcholine receptor M1 (Homo sapiens), P11229; inhibition, % at 3 µM; AID 588852, 2011;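 active = percent inhibition above its own plate's cutoff, namely the mean of that plate's compound wells plus 3 SD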;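 also: peak over basal fluorescence ratio during 140 s after agonist addition; 0% = ACh EC80 plus DMSO and 100% = DMSO alone without agonist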
An asterisk follows results filed as active; . = no result shown; ! = not active in a repeat.

SMILES | M1 PAM parental | M1 ag parental | CHO-K1 Ca antag | CHRM1 agonist | CHRM1 PAM | CHRM1 antagonist
CS(=O)(=O)Nc1cc2c3c(c1)CCC(=O)N3CCC2 | 18 | 0 | -21 | -1 | 1 | 0
CCN(C(=O)CN1C(=O)NC(c2ccccc2)(c2ccc(C)c(C)c2)C1=O)C1CCCCC1 (stereo not given) | 4 | -1 | -19 | -9 | -4 | -1
Cc1ccc([N+](=O)[O-])c(OCCCN2CCC(Cc3ccccc3)CC2)c1 | -4 | 9 | -12 | -9 | -29 | 76*
CCN(CC)CCOC(=O)c1ccc(NC(=O)CCCN2C(=O)/C(=C/c3cccs3)SC2=S)cc1 | -10 | 1 | -3 | -5 | -18 | 36*
COc1ccc(-c2cc(C(=O)Nc3cc(OC)cc(C(=O)Nc4cccc(C(F)(F)F)c4)c3)[nH]n2)cc1 | 1 | 1 | 4 | 1 | -11 | 41*!
C[C@@H]1COc2cc(N3CCN(Cc4ccccc4F)CC3)ccc2S(=O)(=O)N1 | 16 | 3 | -16 | . | . | .
Cc1ccc(S(=O)(=O)N(CC(=O)N/N=C/c2cccc(Cl)c2)c2cccc3cccnc23)cc1 | -10 | 0 | 24* | -3 | -5 | -3
O=C(c1ccc(-n2c(SCc3cccc(F)c3)nc3ccccc3c2=O)cc1)N1CCOCC1 | 6 | 0 | 1 | 0 | 4 | -4
CC(C)Cn1c(-c2ccccc2F)n[nH]c1=S | -5 | 0 | -13 | -3 | 7 | -10
O=C(O)c1cn(Cc2ccccc2)c2ccc(Cl)cc2c1=O | 20 | 1 | -13 | 47* | 9 | -8
CC(=O)Oc1ccc(C(=O)Nc2cccc(-c3nnc(-c4ccco4)o3)c2)cc1 | 7 | 24* | 1 | 15 | -8 | 12
CCC1Oc2ccccc2N(CC(=O)Nc2ccccc2OC)C1=O (stereo not given) | -9 | 2 | 24* | -5 | -3 | 7
CCc1cc2c3c([nH]c2cc1S(=O)(=O)NCCCOC)CC(C)(C)CC3=O | 9 | 1 | -17 | -4 | 5 | -19
CCOc1ccc(S(=O)(=O)n2cc(F)c(=O)[nH]c2=O)cc1 | -10 | 5 | 24* | -2 | -21 | 28
Cc1sc2ncnc(N3CCN(S(=O)(=O)c4ccc(F)cc4)CC3)c2c1C | -15 | 14 | 14 | -6 | -17 | 29*
CC(=O)Oc1ccc(N(C(C)=O)S(=O)(=O)c2ccc(C)cc2)c2ccccc12 | 9 | 1 | -11 | -2 | 4 | -11
O=C(Cn1ccc2ccccc2c1=O)NCC(=O)Nc1ccc(F)cc1F | -6 | 0 | -13 | -6 | 10 | -9
O=C(NC1CCN(C(=O)c2ccccc2Br)CC1)c1ccccc1 | 8 | 3 | -10 | 3 | 12 | -14
CCOC(=O)N1CCC(N2CCN(S(=O)(=O)c3ccc(C)cc3)CC2)CC1 | 15 | 1 | -7 | 24* | -2 | -7
O=C(COc1ccc2c3c(c(=O)oc2c1)CCCC3)N1C[C@H]2C[C@@H](C1)c1cccc(=O)n1C2 | 17 | 1 | -3 | -13 | 3 | -9
CC(C)N(CC#CCC(O)(c1ccccc1)C1CCCC1)CCO (stereo not given) | 17 | 1 | -12 | -12 | -30 | 86*
Cc1ccc(-c2c(C(=O)N/N=C/c3ccc(OC(C)C)cc3)nnn2-c2nonc2N)cc1 | 18 | 14 | -8 | 11 | 15 | 0
CCOC(=O)c1sc(S(C)(=O)=O)c2c1CCc1conc1-2 | -9 | 0 | 36* | 1 | 14 | -21
CCCC(O)(c1ccc(Cl)cc1)C(CN1CCOCC1)c1ccc(Cl)cc1 (stereo not given) | 6 | 0 | -14 | -7 | -4 | 6
COc1cccc(-c2cccc(-c3nc(C(=O)NCc4ccc5c(c4)OCO5)cc4c3[C@H](CCO)N(S(=O)C(C)(C)C)C4)c2)c1 (stereo not given in full) | 1 | 2 | -5 | 1 | 4 | -33
SMILES | M1 PAM parental | M1 ag parental | CHO-K1 Ca antag | CHRM1 agonist | CHRM1 PAM | CHRM1 antagonist
COC(=O)c1cc[n+](CC(=O)c2ccccc2)cc1 | 16 | 0 | -11 | 30* | -1 | -7
CCN1CCN(c2ccc(NC(=O)c3cccc(OCc4ccccc4)c3)cc2)CC1 | 17 | 1 | -1 | -4 | -21 | 81*
CN1CCN(C2=Cc3cc(Cl)ccc3Sc3cc(F)ccc32)CC1 | 25 | 2 | 0 | -5 | -25 | 82*
COC(=O)c1c(N)nc(C)n1-c1ccc(OC)cc1 | -6 | 0 | 25* | -2 | -1 | 6
Cc1ccc(SCC(=O)Nc2ccc(N3CCOCC3)cc2)cc1C | -16 | 0 | 1 | -4 | 12 | -11
O=C(O)Cn1cc(C(=S)N2CCOCC2)c2ccccc21 | -6 | 0 | -22 | 2 | 27* | -27
COc1ccccc1Cn1c(C)c(C(=O)NCc2ccc(C#N)cc2)sc1=O | 19 | 28* | -4 | 16* | -33 | 32*
Cc1ccc(CNC(=O)c2cc3c(=O)n(C)c4ccccc4c3n2C)o1 | -14 | 2 | 24* | -9 | 0 | -3
CC(=O)c1c(C)n(CC(=O)NCc2ccco2)c2ccccc12 | 2 | 2 | -27 | -3 | -9 | 35*
CC(=O)c1cccc(NC(=O)Nc2cccs2)c1 | -3 | 1 | 26* | 5 | 1 | 2
CCN(CC)CC#Cc1ccc(C)cc1 | 4 | 1 | -1 | -5 | -2 | 3
O=c1cc(O)c(-c2ccc(Cl)cc2)c(Cl)[nH]1 | 8 | 0 | -3 | -3 | 12 | -20
Cc1cc2c(sc3ccccc32)c(C)n1 | -3 | 0 | -8 | -4 | 11 | -8
COc1ccc(C(=O)N(C)CCCC2CCCC2)cc1OC1CCN(C(C)C)CC1 | 4 | 3 | -9 | -6 | -18 | 30*
O=C(CNC(=O)c1ccccc1C(F)(F)F)N/N=C/c1cccs1 | 12 | 1 | 4 | -1 | 12 | -9
OC(CCN1CCCC1)(c1ccccc1)C1CCCCC1 (stereo not given) | 21 | 1 | -9 | -8 | -26 | 97*
CNC(=O)Nc1cccc(-c2ccnc(C)n2)c1 | -2 | 20* | -2 | -2 | 3 | -15
COc1ccc(CCN(C)C(=O)COc2ccc(C(=O)c3ccccc3)cc2)cc1OC | -17 | 1 | -1 | -1 | -1 | 3
O=C(CCN1CCCCCC1)c1ccccc1 | 18 | 0 | -7 | 4 | 1 | -16
COc1ccc(-c2nc3c4ccccc4ccn3c2Cc2ccsc2)cc1OC | -11 | 0 | 24* | -8 | -15 | 18

Source: PubChem
